Screening results: PubChem BioAssay, several laboratories
Hits are enriched below; roughly 11% of the tested compounds scored in any of these assays.
Autophagy HCS = modulators of autophagy | MEF GFP-LC3 puncta imaging; test concentration mostly 10 µM | 190,000 tested, 0.98% active | calls only at 10 µM (by protocol) | AID 463193;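 active means percentage of spot-positive cells more than 3 SD above its plate mean, without a fluorescence outlier flag or 80% toxicity; inconclusive means no clear call, values can overlap the other calls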;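 further: spot-positive cell cutoff set from DMSO-treated cells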
WT yeast gro inh = growth inhibition of WT yeast, mitochondrial fusion screen | mitochondrial fusion phenotypic screen, WT strain | 190,000 tested, 2.1% active | inhibition, % at 10 µM; in the data active means inhibition above about 58%; tested in S. cerevisiae
Lmaj promast = inhibitors of Leishmania major promastigote growth | 200,000 tested, 9% active | inhibition, % at 10 µM | Leishmania major promastigotes, resazurin fluorescence viability; in the data active means inhibition above about 50%;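 further: promastigotes grown with compound for 44 hours at 28 °C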
Insulin prom inh = TRM-6 insulin promoter activity inhibition; TRM-6 cells (human fetal islet line), insulin promoter-eGFP reporter, imaging; reporter expression induced with tamoxifen; inhibition, % at 2 µM; 130,000 tested, 0.9% active; AID 1273;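 active means inhibition above the mean plus 3 SD, with well images judged a real hit on visual review, cut at about 60% in these data, passing the limit was not always enough; inconclusive means inhibition over the cutoff but images rejected on review; inactive means inhibition not above the cutoff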
Insulin prom up = MIN6 insulin promoter up-regulation | 190,000 tested, 0.3% active | MIN6 insulin promoter-GFP reporter, high-content imaging; hits give high values | AID 1625 | z-score at 5 µM;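 active means z-score above 3 at 5 µM with at least 500 cells counted in the well; inconclusive means wells under 500 cells, flagged as cytotoxic or low count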
The depositor's hits bear a star; i = inactive; ? = inconclusive; . = no result shown; + = active, no number.

SMILES | Autophagy HCS | WT yeast gro inh | Lmaj promast | Insulin prom inh | Insulin prom up
CC(=O)N1N=C(c2cccs2)CC1c1cccs1 (stereo not given) | i | 16.8 | -4.6 | 23.1 | .
N#Cc1cnn2c(-c3ccc(Cl)cc3Cl)ccnc12 | i | -0.9 | 5.7 | -42.9 | 0.55
O=C(CSc1nncs1)Nc1ccc(S(=O)(=O)N2CCCC2)cc1 | i | -0.1 | -3.8 | -35.7 | -0.04
Cc1ccccc1N(CC(=O)NCCc1ccccc1)C(=O)c1ccc(N2CCCC2)nc1 | i | 21.2 | 60.7* | -97.1 | -0.51
O=C(CSc1ccccn1)Nc1cccc([N+](=O)[O-])c1 | i | -19.6 | 3.3 | . | -0.23
O=[N+]([O-])c1cc(-c2nc(-c3ccncc3)no2)cc([N+](=O)[O-])c1 | i | 18.4 | 94.4* | 6.7 | 0.07
COc1ccc(S(=O)(=O)N2CCC(C(=O)NCCC3=CCCCC3)CC2)cc1OC | i | 5.0 | 3.7 | . | -0.67
CN(Cc1cccs1)C(=O)Cn1cnc2ccccc2c1=O | + | -8.2 | -3.9 | . | .
Cc1cc(N)n2ncc(-c3ccc(F)cc3)c2n1 | i | 9.9 | 8.9 | 88.6* | .
CN(C)S(=O)(=O)c1ccc(C(=O)Nc2nnc(-c3cccs3)o2)cc1 | i | 4.7 | 53.0* | 18.8 | 0.07
Fc1ccc(C2CC(c3cccs3)=NN2C(=S)Nc2ccccc2)cc1 (stereo not given) | i | 20.5 | 52.6* | . | -0.58
Cc1ccccc1CCN(C(=O)CN1C(=O)c2ccccc2S1(=O)=O)C(C(=O)NCC1CCCO1)c1ccncc1 (stereo not given) | i | -25.8 | 59.9* | 5.4 | -0.88
COc1ccc(/C=C(/NC(=O)/C=C/c2ccccc2)C(=O)O)cc1 | i | 10.2 | -7.3 | 40.0 | -0.44
COc1ccc(C(=O)c2ccc(OC)c(OC)c2)cc1OC | i | 7.9 | 5.1 | 42.9 | .
O=C(CCCn1cnc([N+](=O)[O-])n1)Nc1ccc(Cl)cc1Cl | i | 0.8 | 33.8 | -32.1 | 0.45
C/C(CC(=O)NC1CCCCC1)=N\NC(=O)COc1ccc(C)cc1Br | i | 11.6 | -2.4 | . | 0.05
CN(CCc1ccccn1)S(=O)(=O)c1ccccc1F | i | . | -5.2 | 38.5 | 0.54
COc1ccc(/C=N\NC(=O)c2cc(O)c(O)c(O)c2)cc1CN1CCN(c2ccc(F)cc2)CC1 | i | -21.6 | -14.9 | . | -0.44
COC(=O)C1=C(CSc2nncn2C)NC(=O)NC1c1ccc(F)cc1 (stereo not given) | i | 3.9 | -6.9 | -73.5 | 0.12
CC1Cc2ccccc2N1C1=CC(=O)CCC1 (stereo not given) | i | -12.9 | 97.7* | 18.5 | ?
OCCC1CN(C2CCN(c3ccccc3F)CC2)CCN1Cc1ccccc1 (stereo not given) | i | -9.7 | 80.3* | . | -0.65
Cc1ccc(NC(=O)C2C(c3ccccc3)C2(Cl)Cl)c(C)c1 (stereo not given) | i | 86.0* | 41.1 | 24.3 | -0.63
COc1ccc(CCNC(=O)CCSc2nc(-c3ccco3)cc(C(F)(F)F)n2)cc1OC | i | -22.4 | 8.0 | -5.4 | 1.2
Cc1ccc(NS(=O)(=O)c2ccc(C3CCCCC3)cc2)cc1 | i | 80.2* | 12.6 | -32.4 | -0.16
CCOC(=O)c1c(NC(=S)Nc2ccccc2)sc(C)c1C | i | -5.1 | -1.8 | 46.1 | -0.15
SMILES | Autophagy HCS | WT yeast gro inh | Lmaj promast | Insulin prom inh | Insulin prom up
Cc1cc2cc(C)c3nnc(SCC(=O)N4CCc5ccccc54)n3c2cc1C | i | 8.9 | -2.1 | -29.2 | .
Cc1cc(NC(=O)CCC(=O)N(c2ccccc2)C2(C(=O)NC3CCCCC3)CCCC2)no1 | i | 6.4 | -1.2 | -48.4 | -0.69
CN(C)S(=O)(=O)c1cccc(NC(=O)CSc2nc3ccccc3n2-c2ccccc2)c1 | i | 18.6 | 8.8 | -56.7 | -0.34
CCN1CCN(c2cc(C)c3cc(NC(=O)Cc4ccccc4OC)ccc3n2)CC1 | i | -10.2 | 12.2 | . | -4.89
COC(=O)Nc1ccc(Cc2ccncc2)cc1 | i | 5.5 | -3.7 | -88.2 | -0.42
O=C(O)CCCCCN1C(=O)/C(=C\c2ccc(-c3ccc(Cl)cc3)o2)SC1=S | . | . | . | . | 4.23*
CCOC(=O)/C(C#N)=C\C1=C(N2CCOCC2)CC(C)(C)OC1 | i | -10.9 | -3.5 | -42.9 | -0.09
COc1ccc(C(=O)C2CCCN(Cc3cnc(N4CCCC4)s3)C2)cc1OC (stereo not given) | i | 3.5 | 71.8* | . | -0.81
Cc1ccccc1NC(=O)CSc1nnc(-c2ccco2)c(-c2ccco2)n1 | i | 4.2 | 93.0* | -32.6 | 0.99
Cc1cc(C)nc(SCc2ccc(C(=O)N/N=C/c3ccccn3)cc2)n1 | i | 12.6 | 90.9* | 0.0 | 0.13
CCCCCC(=O)N/N=C(\C)c1ccccn1 | i | 0.5 | 93.0* | 26.7 | .
CC(C)C[C@H](NC(=O)OC(C)(C)C)c1nnc(SCc2ccccc2)o1 | i | 35.1 | 84.6* | -50.0 | -0.98
Cc1cccc(N2CC(C(=O)OCc3ccc([N+](=O)[O-])cc3)CC2=O)c1 (stereo not given) | i | 10.2 | -1.3 | . | 0.62
Cc1ccc([N+](=O)[O-])cc1N(CC(=O)Nc1ccc(S(=O)(=O)Nc2cccc(C(F)(F)F)c2)cc1)S(C)(=O)=O | i | -1.7 | -3.7 | 38.9 | .
C=CCN1C(=O)/C(=N/n2cnnc2)c2ccccc21 | i | -5.4 | 6.6 | 0.0 | -0.22
CC12CN(C(=S)Nc3ccccc3)CC(C)(CN(C(=S)Nc3ccccc3)C1)C2=O | i | -8.5 | -1.6 | . | -0.09
O=C(NN1C(=O)C2C3c4ccccc4C(c4ccccc43)C2C1=O)c1ccc(Cl)cc1 (stereo not given) | i | 17.0 | 72.0* | 10.5 | 0.91
O=C(Nc1cc(F)cc(F)c1)c1ccc(NCCc2ccccc2)c([N+](=O)[O-])c1 | i | -4.8 | -7.1 | -21.9 | .
CC(/C=N/n1c(C2CCCCC2)n[nH]c1=S)=C\c1ccccc1 | i | 89.1* | -5.9 | 0.0 | -0.19
Cc1cccc(OCC2=NS(=O)(=O)c3ccccc3N2)c1 | i | 7.7 | -2.1 | 30.0 | 0.11
CC(=O)N(C)C1=C(N2CCOCC2)C(=O)c2ccccc2C1=O | i | 16.2 | 94.9* | . | -0.7
CCCn1c(SCC(=O)N2c3ccccc3Sc3ccccc32)nc2c1c(=O)n(C)c(=O)n2C | i | -0.2 | 61.8* | -28.6 | -2.4
O=C(Nc1ccc2c(c1)C(=O)OC2)c1ccc(F)cc1F | . | . | . | . | 0.62
CC(C)(C)c1ccc(-c2nc(-c3ccncc3)no2)cc1 | i | 62.2* | -9.2 | -25.8 | .
Cc1ccc(-n2nnnc2SCc2nc3sc(C)c(C)c3c(=O)[nH]2)cc1 | + | -8.0 | 58.3* | -21.6 | 1.14
O=C(OCc1ccc([N+](=O)[O-])cc1)C1CC(=O)N(c2ccccc2)C1 (stereo not given) | i | 4.9 | 2.1 | 78.6* | 0.1
Cc1ccccc1NC(=S)NC(C)CCc1ccccc1 (stereo not given) | i | 67.8* | 61.6* | . | 0.07
O=c1c(/C=N/Nc2ccccc2)c(Sc2nnnn2-c2ccccc2)nc2ccccn12 | + | 17.9 | 8.6 | 1.8 | .
Cc1cc(NS(=O)(=O)c2ccc(NC(=S)NC(=O)c3ccccc3)cc2)no1 | i | 5.7 | 65.7* | 13.5 | 0.62
CN(C)Cc1nc2ccccc2c(=O)n1Cc1nc(-c2cccc([N+](=O)[O-])c2)cs1 | i | 13.3 | 51.8* | . | -1.43
